The panel holds about 83,000 compounds, 20% with a hit somewhere; the sample as a whole holds those more often.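 Values shown are percent growth following 48 h exposure of cells in 96-well plates to a single concentration of compound; below 10 was considered active.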 Unmarked numbers belong to inactive results. Activity calls are given as the source filed them.
Columns and labels:
Experiment in all cases: NCI-60 one-dose screen, 48 h (100 = growth as untreated, 0 = no growth, -100 = all killed)
Conditions in all cases: 10 µM unless noted
NCI-H23 lung = test system: NCI-H23 lung
NCI-H226 lung = test system: NCI-H226 lung
NCI-H322M lung = test system: NCI-H322M lung
HOP-62 NSCLC = test system: HOP-62 NSCLC
HOP-92 NSCLC = test system: HOP-92 NSCLC
NCI-H522 lung = test system: NCI-H522 lung
A549/ATCC NSCLC = test system: A549/ATCC NSCLC
786-0 renal = test system: 786-0 renal
COLO 205 colon = test system: COLO 205 colon
DU-145 prostate = test system: DU-145 prostate
K-562 leukemia = test system: K-562 leukemia
MALME-3M melanoma = test system: MALME-3M melanoma
MDA-MB-231 breast = test system: MDA-MB-231 breast
RXF 393 renal = test system: RXF 393 renal
SF-268 CNS = test system: SF-268 CNS
SF-295 CNS = test system: SF-295 CNS
SF-539 CNS = test system: SF-539 CNS
UACC-257 melanoma = test system: UACC-257 melanoma
M14 melanoma = test system: M14 melanoma

SMILES	growth (NCI-H23 lung)	growth (NCI-H226 lung)	growth (NCI-H322M lung) [%]	growth (HOP-62 NSCLC)	growth (HOP-92 NSCLC)	growth (NCI-H522 lung)	growth (A549/ATCC NSCLC)	growth (786-0 renal)	growth (COLO 205 colon)	growth (DU-145 prostate) [%]	growth (K-562 leukemia)	growth (MALME-3M melanoma) [%]	growth (MDA-MB-231 breast) [%]	growth (RXF 393 renal)	growth (SF-268 CNS)	growth (SF-295 CNS)	growth (SF-539 CNS)	growth (UACC-257 melanoma)	growth (M14 melanoma)
C=CCNc1ccc2c3c(cccc13)C(=O)N(N1C(=O)c3cccc4cccc(c34)C1=O)C2=O	91.9%	93.9%	102	96.3%	98.7%	93.9%	98.2%	104%	117%	109	103%	110	108	104%	98.1%	102%	99.8%	98.5%	102%
CC/C=C\C[C@@H](O)C/C=C1/C(=O)C=C[C@H]1C/C=C\CCCC(=O)OC	22.3%	8.9% (active)	12	-31.6% (active)	22.9%	-67.7% (active)	-16.6% (active)	30.5%	-58% (active)	28.7	2.65% (active)	10.4	–	-16.8% (active)	0.223% (active)	80.9%	10.4%	56.5%	-1.62% (active)
COc1cccc(/C=C2\C=C(c3ccccc3)N(Cc3ccccc3)C2=O)c1	71.1%	73%	51	69.4%	18.1%	56.4%	47.9%	57.3%	74.3%	93.9	36.1%	98.2	–	39.8%	56.2%	44.6%	53.3%	83.3%	5.88% (active)
COc1ccc(C(=O)n2nc(-c3ccccc3)nc2N)cc1OC	93.9%	79.9%	89.1	79.7%	67%	85.4%	95.1%	96.1%	103%	104	80.1%	102	85.1	98.3%	95.4%	103%	91%	98.4%	105%
Cc1ccc(-c2nc(N3CCN(CC(=O)Nc4ccc(Cl)cc4)CC3)c3ccccc3n2)cc1	94%	92.9%	91.1	103%	114%	83.6%	77.4%	92.1%	102%	88.7	72.9%	101	80.1	74.9%	83.9%	95.6%	99.6%	104%	99.1%
Nc1nc2ccccc2c2c(=O)c3cc(F)ccc3sc12	87.3%	94.5%	99.2	108%	80.8%	98.1%	104%	97.4%	110%	104	107%	96.5	100	104%	103%	100%	104%	104%	99.6%
O=C(O)CCC/C=C\C[C@H]1C=CC(=O)/C1=C/C[C@@H](O)CCc1cccc(C(F)(F)F)c1	-22.1% (active)	-39.5% (active)	11.3	-31.9% (active)	-20.6% (active)	-62.7% (active)	-7.82% (active)	-31.3% (active)	-38.1% (active)	13.6	3.71% (active)	79.1	–	-65.7% (active)	3.06% (active)	-40.4% (active)	-1.94% (active)	-5.2% (active)	-16.2% (active)
CS(=O)(=O)Nc1cc(-c2ccc3ncnc(Nc4cccc(Cl)c4F)c3c2)cnc1Cl	56.6%	49.2%	47.2	54.7%	13.3%	53.8%	67.4%	29.6%	66.3%	63	53.4%	18.2	13.7	-24% (active)	24.2%	34.7%	27.8%	40.1%	50.1%
COc1c(B(O)O)cc(F)cc1-c1nc2ccc3[nH]ncc3c2c2c1CCCC2	0.235% (active)	8.89% (active)	14.2	16.1%	19.7%	13.1%	15%	1.01% (active)	-3.77% (active)	11.1	30.5%	20.3	22	-34.5% (active)	9.38% (active)	10.8%	-13.4% (active)	20.1%	28.3%
COc1ccc(C(=O)N=Nc2c(O)n(C)c3ccccc23)cc1	85.3%	91.1%	94.4	97.6%	86.1%	91.5%	105%	106%	106%	108	89.3%	103	85.2	100%	95.8%	101%	89.8%	106%	101%
COc1ccc2[nH]c(-c3ccccc3)c(/C=C(\C#N)S(=O)(=O)c3ccccc3)c2c1	60%	99.5%	77.8	79.1%	63.2%	64.3%	45.1%	69.1%	46.6%	70.1	5.1% (active)	47.7	56.8	57.5%	72.2%	43.2%	42.3%	78.6%	42.7%

— PubChem BioAssay (NCI)
